Screens from PubChem.
Hits are enriched below; roughly 19% of the tested compounds scored in any of these assays.
TDP1 block = TDP1 (human) enzyme inhibition; Q9NUW8; recombinant TDP1, AlphaScreen DNA substrate cleavage; Potency, µM (highest dose often 130 µM), most hits filed as inhibitors; actives 0.28% (n = 350,000); AID 485290; further: nearly all actives have a fitted effect of over 40% in size
Target sequence (Q9NUW8 whole entry, looked up): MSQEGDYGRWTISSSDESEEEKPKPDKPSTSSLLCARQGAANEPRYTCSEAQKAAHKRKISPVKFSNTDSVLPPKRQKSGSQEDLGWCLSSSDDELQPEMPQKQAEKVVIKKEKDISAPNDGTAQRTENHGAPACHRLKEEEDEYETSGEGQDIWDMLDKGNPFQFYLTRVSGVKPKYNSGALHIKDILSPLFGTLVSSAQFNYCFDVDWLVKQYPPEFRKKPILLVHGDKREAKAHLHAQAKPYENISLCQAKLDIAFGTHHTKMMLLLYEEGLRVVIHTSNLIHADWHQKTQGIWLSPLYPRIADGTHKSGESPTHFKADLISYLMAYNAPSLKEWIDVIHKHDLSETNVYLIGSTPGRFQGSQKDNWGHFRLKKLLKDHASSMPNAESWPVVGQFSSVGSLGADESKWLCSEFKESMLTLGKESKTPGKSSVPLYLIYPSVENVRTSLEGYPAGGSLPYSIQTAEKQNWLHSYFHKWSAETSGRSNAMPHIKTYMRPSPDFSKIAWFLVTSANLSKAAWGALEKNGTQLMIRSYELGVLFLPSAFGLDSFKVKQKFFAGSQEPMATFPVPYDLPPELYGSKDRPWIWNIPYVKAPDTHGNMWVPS
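AlphaScreen read-out: signal falls as enzyme removes the 3' tyrosine-FITC from a 5'-biotinylated DNA oligo (15 nM, 5 min, RT). Enzyme was E. coli-made recombinant Tdp1 at 1 nM, exposed to compound for 15 min beforehand; beads 10 ug/ml, 10 min.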
ELG1 repair inh = ELG1-dependent DNA repair inhibition; AID 504467; actives 2.3% (n = 330,000); Potency, µM (highest dose often 46.1 µM), most hits filed as inhibitors; HEK293T ELG1-luciferase reporter, luminescence, 16 h; DNA damage induced by 5-fluorouridine; further: nearly all actives have a fitted effect of over 55% in size
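5-Fluorouridine DNA damage + compound/DMSO, 2,000 cells/well, 16 h, 37 °C/5% CO2. ONE-Glo, 30 min RT, luminescence. Readout = decrease in reporter signal.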
IL1B secr inh = inflammasome signaling inhibition, IL-1 beta readout | THP-1 LPS/ATP IL-1B secretion, AlphaLISA, 16 h; hits give low values | activity change, % at 57.5 µM | actives 4.7% (n = 360,000) | AID 743279; in the data active means activity change below about -50%; inconclusive means mostly about -30% to -49%
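Secreted IL-1B measured by AlphaLISA bead assay after 16 h compound exposure of THP-1 cells; compounds (final up to 57.5 uM) added 1 h before LPS (250 ng/mL) and ATP (1.25 mM) stimulation; lower signal means less secretion.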
Giardia killer = kills Giardia lamblia; actives 0.15% (n = 340,000); Giardia lamblia trophozoite viability; activity change, % at 7.66 µM, hits read low; in the data active means activity change below about -80%; inconclusive means between about -30% and that limit;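 further: parasites exposed to compound for two days anaerobically before the ATP read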
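ATP-content bioluminescence gauges trophozoite survival. Cells (100/well) receive compound and incubate anaerobically for 48 hrs at 37 deg C; detection reagent follows for 15-30 min at room temperature.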
TDP1 cell noCPT = qHTS for Inhibitors of human tyrosyl-DNA phosphodiesterase 1 (TDP1): qHTS in cells in absence of CPT | actives 15% (n = 420,000) | DT40 Tdp1-/- hTDP1 cells, no CPT, ATP luminescence, 48 h | Potency, µM (doses to about 46.2 µM), usual class: inhibitors; further: nearly all actives have a fitted effect of over 55% in size
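Compound effects on proliferation are scored in DT40 Tdp1-/-;hTDP1 cells in the absence of CPT. ATP levels (CellTiter-Glo luminescence) are recorded after a ≥48 hr, 37 °C incubation.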
DT40 TDP1 CPT = DT40-hTDP1 cell growth loss with CPT. chicken DT40 Tdp1-/-;hTDP1 cells + 20 nM CPT, ATP luminescence, 48 h. Potency, µM (titrated, usually from 46.2 µM), usual class: inhibitors. actives 12% (n = 420,000). AID 686979; further: nearly all actives have a fitted effect of over 55% in size
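Chicken DT40 Tdp1-/- cells complemented with human TDP1, 400 cells/well, exposed to compounds plus 20 nM camptothecin for at least 48 h at 37 C; viability read as ATP content by CellTiter-Glo luminescence.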
Each line names hits and unclear results; the compound was inactive in the other large screens. Unless noted, the call rests on the fitted dose curve; in most records, active means well fitted curve in the direction sought with a large enough effect; inconclusive means small, poorly fitted or top-dose-only effect, or another doubt; inactive means no such curve, though single readings can be large; an effect the other way counts as inactive or inconclusive.

COc1ccc(NC(=O)c2cccc(F)c2)cc1Cl	ELG1 repair inh inconclusive
O=C(N/N=C/c1c[nH]c2ccccc12)c1sc2ccccc2c1Cl	ELG1 repair inh inconclusive, TDP1 cell noCPT inconclusive
COc1ccc(CN2C(=O)[C@@H]3C(c4ccc(F)cc4)=NO[C@@H]3C2=O)cc1	none
Cc1ccc(Cl)cc1NC(=S)NCCCSC1CCCCC1	IL1B secr inh -101, TDP1 cell noCPT 18µM, DT40 TDP1 CPT inconclusive
COc1cc(-c2nc(C(=O)NC3CCN(Cc4ccccc4)CC3)cc3c2[nH]c2ccccc23)cc(OC)c1OC	ELG1 repair inh inconclusive, TDP1 cell noCPT 13µM, DT40 TDP1 CPT 12µM (no result: TDP1 block)
O=C(OCc1cccc(C(F)(F)F)c1)c1cc([N+](=O)[O-])ccc1N1CCOCC1	IL1B secr inh -59.9, TDP1 cell noCPT inconclusive, DT40 TDP1 CPT inconclusive
N#CC1=C(N)Oc2cc(N)ccc2C1c1cccc(Br)c1 (centres undefined)	TDP1 cell noCPT 1.5µM, DT40 TDP1 CPT 2.9µM
O=C1c2ccccc2C(=O)N1CCC#Cc1ccc2cc(CCCO)oc(=O)c2c1	ELG1 repair inh inconclusive
CCCn1c(O)c(N=NC(=O)c2cccnc2)c2cc(Br)ccc21	TDP1 cell noCPT inconclusive, DT40 TDP1 CPT 16.4µM
CCCCCCCCS(=O)c1sc2nc3c(cc2c1N)CCCC3 (centres undefined)	TDP1 cell noCPT inconclusive, DT40 TDP1 CPT 13µM (no result: TDP1 block, ELG1 repair inh)
Cc1ccc(N2CCN(Cc3nnc(-c4ccccc4F)o3)CC2)c(C)c1	TDP1 cell noCPT inconclusive, DT40 TDP1 CPT inconclusive (no result: ELG1 repair inh, IL1B secr inh, Giardia killer)
CCc1cccc(CC)c1NC(=O)NC1CCCCC1	none
c1ccc(-c2nn[nH]n2)nc1	none (no result: TDP1 block)
OC(CN1CCN(C(c2ccccc2)c2ccccc2)CC1)c1ccccc1 (centres undefined)	TDP1 cell noCPT inconclusive, DT40 TDP1 CPT inconclusive (no result: TDP1 block)
CCN=c1scc(C)n1/N=C/c1cc(Br)c(O)c(OC)c1	ELG1 repair inh 5.8µM, TDP1 cell noCPT inconclusive
COc1ccc(-c2nnc3ccc(SCC(=O)NCc4ccco4)nn23)cc1	TDP1 block 79µM
C=C[C@@H]1c2c(F)cccc2N(S(=O)(=O)c2ccc(C)cc2)[C@H](c2ccc(C(=O)OC)cc2)C1(C#N)C#N	TDP1 cell noCPT inconclusive, DT40 TDP1 CPT inconclusive
Cc1ccccc1NC(=S)NCCSc1ccc(Cl)cc1	IL1B secr inh -82, TDP1 cell noCPT 18µM, DT40 TDP1 CPT inconclusive
COc1ccc2ccccc2c1/C=N/NC(=O)c1ccc([N+](=O)[O-])cc1	none (no result: TDP1 block)
CCCn1c(N)c(C(=O)CSc2nnc(Cc3cccs3)n2C2CC2)c(=O)n(C)c1=O	ELG1 repair inh 11µM, TDP1 cell noCPT inconclusive, DT40 TDP1 CPT inconclusive
Cc1onc(-c2c(F)cccc2Cl)c1C(=O)OCn1nnc2ccccc2c1=O	ELG1 repair inh inconclusive, TDP1 cell noCPT 23.1µM, DT40 TDP1 CPT inconclusive
O=C(/C=C/NNC(=O)c1ccccc1)c1ccc(Br)cc1	TDP1 cell noCPT 4.6µM, DT40 TDP1 CPT 3.3µM
CN1C(N)=NC(=O)/C1=C\c1ccc(Br)cc1	IL1B secr inh inconclusive (no result: TDP1 block)
CN1CCN(S(=O)(=O)c2ccc(Nc3cccc(Cl)c3)c([N+](=O)[O-])c2)CC1	TDP1 cell noCPT 23µM, DT40 TDP1 CPT inconclusive
